According to PubChem BioAssay (EPA / NIEHS):
Results filed as inconclusive are left out. Where a structure was tested more than once in an assay, its records may differ in their call. Calls of active or inactive are those of the source. The calls were made as follows, unless noted: active = hit-call score of the fitted dose curve at least 0.9, where 1 is the maximum; inconclusive = response in the unintended direction; inactive = score below 0.9.

Experiments:
[1] = TOX21_p53_BLA_p4_viability: Viability Assessment in the Tox21 HCT-116 p53 Agonism Beta-lactamase Assay, Phase 4 (AID 2283597);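 also: hits lower the luminescence signal meaning cytotoxicity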
Summary of the method: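 4000 HCT116 cells per well; 5 h attachment; compounds from DMSO, 217-fold dilution; 16 h at 37C. Then CCF4-AM, 2 h RT, followed by CellTiter-Glo, 30 min RT, luminescence. Decrease = cytotoxicity.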

[2] = target: Cellular tumor antigen p53 (Homo sapiens) (UniProt P04637); assay: TOX21_p53_BLA_p5_ratio: Tox21 HCT-116 p53 Agonism Beta-lactamase Assay, Ratio, Phase 5 (AID 2283599)
Cellular tumor antigen p53 (Homo sapiens), sequence (P04637 whole entry, looked up): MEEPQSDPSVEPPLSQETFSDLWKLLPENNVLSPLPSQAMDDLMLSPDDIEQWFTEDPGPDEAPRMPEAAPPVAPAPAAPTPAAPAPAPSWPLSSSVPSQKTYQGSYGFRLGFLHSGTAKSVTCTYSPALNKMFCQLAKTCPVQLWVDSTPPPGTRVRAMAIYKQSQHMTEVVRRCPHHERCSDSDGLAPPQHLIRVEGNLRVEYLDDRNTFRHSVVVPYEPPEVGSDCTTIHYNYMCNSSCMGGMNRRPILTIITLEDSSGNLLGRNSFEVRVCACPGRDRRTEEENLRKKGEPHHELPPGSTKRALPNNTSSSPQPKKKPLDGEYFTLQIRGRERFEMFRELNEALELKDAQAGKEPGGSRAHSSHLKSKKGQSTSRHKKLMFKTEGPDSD
Summary of the method: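 HCT-116 cells carrying a p53-inducible beta-lactamase reporter were seeded at 4000 cells/well and dosed after 5 h with compound in DMSO (217-fold dilution). After 16 h at 37C, CCF4-AM substrate was added for 2 h, and the 460/530 nm emission ratio was scored as gain-of-signal versus DMSO.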

[3] = TOX21_p53_BLA_p5_viability: Viability Assessment in the Tox21 HCT-116 p53 Agonism Beta-lactamase Assay, Phase 5 (AID 2283600)
Summary of the method: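 Decreased CellTiter-Glo luminescence denotes lost viability. Exposure: 16 h at 37C, 5% CO2, with compounds from DMSO stocks diluted 217-fold in wells of 4000 cells.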

[4] = Tanguay_ZF_120hpf_YSE_legacy: (Legacy) Oregon State University Tanguay Lab 120 Hour Post-fertilization zebrafish Assay for Yolk Sac Edema (AID 2283634);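 as to AC50: actives raise the incidence of yolk sac edema above the DMSO baseline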
Summary of the method: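 Dechorionated Tropical 5D wild-type zebrafish embryos were exposed statically, one per well, from 6 to 120 hpf at 28C in 0.64% DMSO. Yolk sac edema was scored present/absent by brightfield at 120 hpf, and dead embryos were excluded.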

[5] = Tanguay_ZF_120hpf_AXIS_legacy: (Legacy) Oregon State University Tanguay Lab 120 Hour Post-fertilization zebrafish Assay for Body Axis Malformation (AID 2283635);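 as to AC50: potency for an increased fraction of larvae scored with body axis malformation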
Summary of the method: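 Dechorionated wild-type Tropical 5D zebrafish embryos, one per well, statically exposed from 6 hpf to 120 hpf at 28C in 0.64% DMSO final. Body axis malformation scored present/absent by brightfield microscopy at 120 hpf; dead embryos excluded.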

[6] = Tanguay_ZF_120hpf_EYE_legacy: (Legacy) Oregon State University Tanguay Lab 120 Hour Post-fertilization zebrafish Assay for Eye Malformation (AID 2283636);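 also: binary presence or absence of eye malformation scored by brightfield in 120 hpf larvae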
Summary of the method: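 Static waterborne exposure of dechorionated zebrafish embryos (strain Tropical 5D), 6 to 120 hpf, sealed plates at 28C, 0.64% DMSO vehicle. Eye malformation is scored as a binary endpoint, with gain of signal analysed relative to DMSO.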

[7] = Tanguay_ZF_120hpf_SNOU_legacy: (Legacy) Oregon State University Tanguay Lab 120 Hour Post-fertilization zebrafish Assay for Snout Malformation (AID 2283637)
Summary of the method: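 Dechorionated zebrafish, individually housed from 6 hpf in covered, sealed wells at 28C with 0.64% DMSO vehicle, were examined at 120 hpf for snout malformation. Responses were binary and analysed positive-direction relative to DMSO.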

[8] = Tanguay_ZF_120hpf_JAW_legacy: (Legacy) Oregon State University Tanguay Lab 120 Hour Post-fertilization zebrafish Assay for Jaw Malformation (AID 2283638);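 as to AC50: active means more embryos with jaw malformation than DMSO controls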
Summary of the method: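 Dechorionated Tropical 5D wild-type zebrafish embryos, one per well, exposed statically from 6 hpf to 120 hpf at 28C in 0.64% DMSO. Jaw malformation was scored by brightfield microscopy as present or absent. It was not scored in dead embryos.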

[9] = Tanguay_ZF_120hpf_PE_legacy: (Legacy) Oregon State University Tanguay Lab 120 Hour Post-fertilization zebrafish Assay for Pericardial Edema (AID 2283640);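 as to AC50: potency for increased incidence of pericardial edema versus DMSO baseline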
Summary of the method: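 Tropical 5D wild-type zebrafish embryos were statically exposed until 120 hpf at 28C, with 0.64% DMSO final. Pericardial edema was scored by brightfield as present or absent; endpoints were not scored in dead embryos.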

[10] = Tanguay_ZF_120hpf_BRAI_legacy: (Legacy) Oregon State University Tanguay Lab 120 Hour Post-fertilization zebrafish Assay for Brain Malformation (AID 2283641)
Summary of the method: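 Tropical 5D wild-type zebrafish embryos exposed statically until 120 hpf at 28C, 0.64% DMSO final, sealed and dark. Brain malformation scored present/absent by brightfield at 120 hpf; dead embryos excluded. Trimethyltin chloride 5uM positive control.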

[11] = Tanguay_ZF_120hpf_SOMI_legacy: (Legacy) Oregon State University Tanguay Lab 120 Hour Post-fertilization zebrafish Assay for Somite Malformation (AID 2283647)
Summary of the method: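 Dechorionated Tropical 5D wild-type zebrafish embryos, one per well from 6 hpf, statically exposed at 28C to 120 hpf in 0.64% DMSO; somite malformation scored present/absent by brightfield; trimethyltin 5 uM positive control; dead embryos not scored.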

[12] = Tanguay_ZF_120hpf_PFIN_legacy: (Legacy) Oregon State University Tanguay Lab 120 Hour Post-fertilization zebrafish Assay for Pectoral Fin Malformation (AID 2283648);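 also: each larva judged yes or no for fin defect by brightfield with dead larvae skipped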
Summary of the method: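 Scoring of pectoral fin malformation was binary, made at 120 hpf on larvae exposed statically from 6 hpf after enzymatic chorion removal. Activity was fitted upward relative to DMSO controls at 0.64% (vol/vol).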

[13] = Tanguay_ZF_120hpf_CFIN_legacy: (Legacy) Oregon State University Tanguay Lab 120 Hour Post-fertilization zebrafish Assay for Caudal Fin Malformation (AID 2283649)
Summary of the method: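 Dechorionated Tropical 5D wild-type embryos, one per well from 6 hpf, static exposure to 120 hpf at 28C in 0.64% DMSO. Caudal fin malformation scored by brightfield as present/absent; not scored in dead embryos.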

[14] = Tanguay_ZF_120hpf_PIG_legacy: (Legacy) Oregon State University Tanguay Lab 120 Hour Post-fertilization zebrafish Assay for Pigmentation Malformation (AID 2283650)
Summary of the method: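 Endpoint is incidence of abnormal pigmentation at 120 hpf in dechorionated 5D zebrafish exposed singly from 6 hpf at 28C, DMSO vehicle at 0.64%. Embryos dying by 24 or 120 hpf are excluded from scoring.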

[15] = Tanguay_ZF_120hpf_CIRC_legacy: (Legacy) Oregon State University Tanguay Lab 120 Hour Post-fertilization zebrafish Assay for Circulatory Malformation (AID 2283651)
Summary of the method: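 Binary circulatory-malformation call at 120 hpf via brightfield imaging, relative to DMSO controls. Embryos (5D strain, chorion removed) received static, light-shielded exposure at 28C.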

[16] = read-out: kallikrein-3 (KLK3), KLK3 (gene 354); assay: LTEA_HepaRG_KLK3: Life Technologies and Expression Analysis (LTEA) Assay for kallikrein-3 (KLK3) using HepaRG (AID 2283652; active = hit-call score of the fitted dose curve at least 0.9, where 1 is the maximum; inactive = score below 0.9); conditions: mRNA level, 48 h; actives raise or lower the signal
Summary of the method: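 KLK3 transcript levels were measured by TaqMan qRT-PCR with normalisation to three housekeeping genes. HepaRG cultures received chemicals for 48 h at up to 100 uM (half-log, 8 points, 0.5% DMSO vehicle), fitted in both directions against DMSO.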

[17] = Tanguay_ZF_120hpf_SWIM_legacy: (Legacy) Oregon State University Tanguay Lab 120 Hour Post-fertilization zebrafish Assay for Swim Bladder Malformation (AID 2283654);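 also: swim bladder malformation in each larva scored yes or no under brightfield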
Summary of the method: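 Static waterborne exposure of single dechorionated Tropical 5D zebrafish embryos, 6–120 hpf, 28C, 0.64% DMSO final. Read-out: swim bladder malformation, present/absent, relative to DMSO negative control; trimethyltin chloride 5uM served as positive control.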

[18] = target: Cellular tumor antigen p53 (Homo sapiens) (UniProt P04637); assay: TOX21_p53_BLA_p4_ratio: Tox21 HCT-116 p53 Agonism Beta-lactamase Assay, Ratio, Phase 4 (AID 2283601)
Summary of the method: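 HCT116 cells carrying an inducible beta-lactamase reporter were plated at 4000 cells/well, rested 5 h, then exposed to compounds in DMSO (217-fold dilution) for 16 h at 37C. CCF4-AM substrate was loaded 2 h at room temperature; 460/530 nm emission ratio scored gain-of-signal versus DMSO.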

[19] = Tanguay_ZF_120hpf_OTIC_legacy: (Legacy) Oregon State University Tanguay Lab 120 Hour Post-fertilization zebrafish Assay for Otic Vesicle Malformation (AID 2283639)
Summary of the method: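 Wild-type zebrafish larvae, whole-embryo exposure from early stage to 120 hpf at 28C. Binary brightfield scoring of otic vesicle morphology, fitted in the positive direction against the DMSO baseline.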

[20] = Tanguay_ZF_120hpf_MORT_legacy: (Legacy) Oregon State University Tanguay Lab 120 Hour Post-fertilization zebrafish Assay for Mortality (AID 2283633)
Summary of the method: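 Dechorionated Tropical 5D wild-type zebrafish embryos, one per well from 6 hpf, static exposure in 0.64% DMSO at 28C until 120 hpf. Mortality scored as binary by brightfield microscopy at 24 and 120 hpf.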

Measured: AC50

CC1(C(=O)Nc2ccc(O)c(Cl)c2Cl)CCCCC1
not listed: [18] | [19] | [20]
inactive: all other assays above

COc1cc(OC)nc(Sc2cccc(Cl)c2C(=O)O)n1
not listed: [8] | [11] | [16] | [20]
inactive: all other assays above

CSc1nnc(C(C)(C)C)c(=O)n1N
not listed: [14] | [16] | [18] | [20]
inactive: all other assays above

CCOP(=S)(OCC)Oc1cc(C)nc(C(C)C)n1
active: [2] 41.7 µM | [3] 36.1 µM
inactive: [1] | [3] | [18] | [4] | [7] | [19] | [9] | [12] | [13] | [14] | [15]

CNC(=O)ON=C(SC)C(=O)N(C)C
not listed: [8] | [15] | [16] | [18] | [20]
inactive: all other assays above

FC(F)C(F)(F)OCC(Cn1cncn1)c1ccc(Cl)cc1Cl (stereo not given)
inactive: [2] | [3] | [20]
active: [1] 60.5 µM | [4] 43.2 µM | [5] 15.7 µM | [6] 47.5 µM | [7] 47 µM | [19] 47 µM | [9] 26.1 µM | [10] 13.7 µM | [11] 48.5 µM | [12] 46.6 µM | [13] 49.2 µM | [14] 49.6 µM | [15] 17.2 µM | [17] 18.2 µM

CCc1cccc(C)c1N(C(=O)CCl)C(C)COC (stereo not given)
not listed: [8] | [16] | [18]
inactive: all other assays above

COP(=O)(OC)SCn1c(=O)oc2cc(Cl)cnc21
active: [2] 73.7 µM | [4] 44 µM | [6] 15.3 µM | [7] 47.5 µM | [9] 11.2 µM
not listed: [8] | [16] | [18] | [20]
inactive: all other assays above

CSC1=N[C@@](C)(c2ccccc2)C(=O)N1Nc1ccccc1
active: [4] 3.52 µM | [9] 2.63 µM
not listed: [8] | [16] | [20]
inactive: all other assays above

C#CCC1=C(C)C(OC(=O)C2C(C=C(C)C)C2(C)C)CC1=O (stereo not given)
not listed: [5] | [8] | [16]
inactive: all other assays above

C[Si](Cn1cncn1)(c1ccc(F)cc1)c1ccc(F)cc1
active: [1] 53 µM | [4] 40.9 µM | [5] 10.3 µM | [6] 46.9 µM | [7] 12 µM | [8] 13.4 µM | [19] 12.7 µM | [9] 9.78 µM | [10] 47 µM | [11] 47.7 µM | [12] 20.9 µM | [13] 36 µM
inactive: [1] | [2] | [3] | [14] | [15] | [17]

CC(Oc1cccc(Cl)c1)C(=O)O (stereo not given)
not listed: [8] | [16] | [18] | [20]
inactive: all other assays above

CCC(CC)Nc1c([N+](=O)[O-])cc(C)c(C)c1[N+](=O)[O-]
not listed: [8] | [16] | [18] | [20]
inactive: all other assays above

CON=C(C(=O)OC)c1ccccc1CON=C(C)c1cccc(C(F)(F)F)c1
active: [2] 2.24 µM | [4] 7.29 µM | [6] 5.22 µM | [7] 4.07 µM | [9] 8.26 µM | [10] 6.64 µM
not listed: [8] | [16] | [18] | [20]
inactive: all other assays above

CC(C)=CC1C(C(=O)OCN2C(=O)C3=C(CCCC3)C2=O)C1(C)C (stereo not given)
inactive: [1] | [2] | [3] | [18] | [4] | [5] | [6] | [7] | [9] | [10] | [11] | [12] | [13] | [15] | [17]
active: [1] 46.1 µM

CCCCSP(=O)(SCCCC)SCCCC
active: [4] 7.24 µM
not listed: [8] | [16] | [20]
inactive: all other assays above

Nc1nc(N)nc(NC2CC2)n1
not listed: [8] | [9] | [10] | [16] | [18]
inactive: all other assays above

O=c1ccc(=O)[nH][nH]1
active: [4] 25.4 µM | [5] 51.7 µM
not listed: [7] | [8] | [15] | [16] | [18]
inactive: all other assays above
